The campaign covered roughly 320,000 compounds. About 22,000 (6.9%) were called active. About 27% were inconclusive and are not listed. The sample holds actives, similar compounds and a random draw of the others, so the mix is not that of the screen. Values without a mark were called inactive. The call rests on the fitted dose curve; in most records, active means well fitted inhibition curve with a large enough effect; inconclusive means small, poorly fitted or top-dose-only effect, or another doubt; inactive means no such curve, though single readings can be large or run the other way.
Assay: Primary qHTS for delayed death inhibitors of the malarial parasite plastid, 96 hour incubation
Conditions: P. falciparum luciferase reporter growth; series mostly up to 28.7 µM; activity change, negative = inhibition: at the top concentration
Text: The goal of this screen is to discover new antimalarial compounds that act by inhibiting the development of the apicoplast in the malarial parasite Plasmodium falciparum. The biochemical processes that make this organelle essential for erythrocytic stage parasites are not well understood. However, antibiotics such as azithromycin and tetracycline, which target the apicoplast translational machinery, have a potent antimalarial effect.
We have developed a cell-based assay that measures parasite growth based on the expression of an integrated copy of a firefly luciferase reporter. To detect small molecules that cause this "delayed death" phenotype, erythrocytes infected with the luciferase-expressing parasites were incubated with compounds for either one or two generations, corresponding to 48 and 96 hours, respectively. Compounds that inhibit parasite growth in the second generation, but not the first, should be enriched in antimalarials that target the apicoplast. Growth inhibition is detected by a decrease in luciferase activity.
Assay Provider: David Fidock and Eric Ekland, Columbia University
Keywords: NIH Roadmap, MLPCN, MLI, MLSMR, qHTS, NCGC, qHTS, malaria, luciferase, viability
Four microliters of infected erythrocytes (2% hematocrit, 0.05% parasitemia final concentration) in culture medium were dispensed and the plates incubated for 96 hours at 37 C in 5% CO2. Two microliters of luciferase detection reagent was added and luminescence was detected by a ViewLux (PerkinElmer) reader.
On the % scale 0 is the no-effect control and ±100 the full control effect; potency means the concentration at half of the fitted maximal effect.

Which “activity change, negative = inhibition” value does the source give for `Cc1ccc(Cl)c(NC(=O)CN2CCN(C=O)CC2)c1` here?
Its value is 23.5%.

For `CCSc1nc(-c2ccc(OC)cc2)cc(-c2ccc(OC)cc2)c1C#N`, which Potency is on record?
The Potency was 4.65 µM (active).

Which “activity change, negative = inhibition” value does the source give for `O=C(NCc1ccco1)C1CCCN(S(=O)(=O)c2ccccc2)C1` (stereo not drawn) here?
Its value is -64.2%.

For `CN1CCN(C(=O)C(=O)c2cn(CC(=O)N3CCCC3)c3ccccc23)CC1`, which “activity change, negative = inhibition” value is on record?
The value was -2.05%.

For `CC(C)c1csc(CN2CCC(CO)(Cc3ccccc3)CC2)n1`, which “activity change, negative = inhibition” value is on record?
Its value is 5.83%.

Which “activity change, negative = inhibition” value does the source give for `Cc1ccc(NS(=O)(=O)c2ccc(C(=O)NCCCN3CCOCC3)cc2)cc1` here?
Its value is 3.25%.

For `CCOC(=O)C1CCN(S(=O)(=O)c2ccc3c(c2)N(C)C(=O)CC(=O)N3C)CC1`, which “activity change, negative = inhibition” value is on record?
The value was -18.2%.

Which “activity change, negative = inhibition” value does the source give for `Cc1ccc(S(=O)(=O)N(C)C)cc1NC(=O)c1ccc(-n2cncn2)c([N+](=O)[O-])c1` here?
The value was -7.86%.

With `C=C(C)c1cccc(C(C)(C)NC(=O)NC2CCCC2)c1` as the molecule, how does the “activity change, negative = inhibition” value read?
The value was -11.6%.

For `Cc1ccc(NC(=O)CN(C)C(=O)COC(=O)C(C)(C)Oc2ccc(Cl)cc2)cc1`, which “activity change, negative = inhibition” value is on record?
Its value is 47.3%.

For `O=C(Cn1nnc2ccccc2c1=O)NCc1ccc(Cl)cc1`, which “activity change, negative = inhibition” value is on record?
The value was 81.2%.

Which Potency does the source give for `CC(C)CCn1c(=O)c2c(nc3n2CCCN3Cc2ccccc2)n(C)c1=O` here?
Its Potency is 6.57 µM (active).

Which “activity change, negative = inhibition” value does the source give for `Cc1ccc(C2Nc3ccccc3C(=O)N2CCN2CCNC2=O)cc1` (stereo not drawn) here?
The value was -0.318%.

Which “activity change, negative = inhibition” value does the source give for `O=C(Nc1ccccc1)C1CC(=O)n2c(nc3ccccc32)N1` (stereo not drawn) here?
The value was 16.1%.

With `COc1ccc(CCNC(=O)COC(=O)Cc2cccc(F)c2)cc1` as the molecule, how does the “activity change, negative = inhibition” value read?
The value was 11.3%.

Which “activity change, negative = inhibition” value does the source give for `Cc1c(C(C)(C)O)[nH]c2ccc(C#N)cc12` here?
The value was 108%.

Which Potency does the source give for `CC(CN1CCC(n2nccc2NC(=O)C2CCCC2)CC1)c1ccccc1` (stereo not drawn) here?
The Potency was 9.28 µM (active).

Which “activity change, negative = inhibition” value does the source give for `COc1ccccc1CN1CC(C(=O)NCCc2cn[nH]c2)CCC1=O` (stereo not drawn) here?
Its value is 13.9%.

Which “activity change, negative = inhibition” value does the source give for `COc1cccc(NC(=O)N2CCCC2C(=O)NC2CCCCC2)c1` (stereo not drawn) here?
The value was -1.78%.

For `O=[N+]([O-])c1ccccc1/C=C/CN1CCCC(CO)C1` (stereo not drawn), which “activity change, negative = inhibition” value is on record?
The value was 93.6%.

Which Potency does the source give for `CN(C)CCCn1c(SCc2ccc(Cl)cc2)nnc1-c1ccncc1` here?
Its Potency is 2.94 µM (active).

Which “activity change, negative = inhibition” value does the source give for `CC(=O)c1ccc(N2Cc3ccccc3C2)cc1` here?
The value was 15.6%.

Which Potency does the source give for `CC1CCN(C2=NC(=O)/C(=C/c3cn[nH]c3-c3ccccc3)S2)CC1` here?
The Potency was 13.1 µM (active).

Which Potency does the source give for `Cc1ccc2[nH]c(C)c(CCNC(=O)NC3CCCCC3)c2c1` here?
Its Potency is 1.47 µM (active).

With `CC1CCCCC1NC(=O)/C(C#N)=C/C=C/c1ccccc1[N+](=O)[O-]` (stereo not drawn) as the molecule, how does the Potency read?
Its Potency is 11.7 µM (active).

With `O=C(COC(=O)CCOc1ccccc1)Nc1cc(S(=O)(=O)N2CCCCC2)ccc1Cl` as the molecule, how does the “activity change, negative = inhibition” value read?
Its value is 12.7%.

For `O=C(CN1C(=O)c2cccnc2Oc2ccc(Cl)cc21)Nc1ccc(F)cc1`, which “activity change, negative = inhibition” value is on record?
The value was 68.1%.

For `Cc1nc2ccccc2n1CC(=O)N/N=C/c1cccs1`, which Potency is on record?
Its Potency is 2.33 µM (active).

For `Cc1ccc(C2C3=C(Nc4[nH]n(-c5ccccc5)c(=O)c42)c2ccccc2C3=O)cc1` (stereo not drawn), which Potency is on record?
The Potency was 11.7 µM (active).

With `CC(=O)c1ccc(S(=O)(=O)N2CCC(Oc3ccc(-n4cnnn4)cc3)CC2)cc1` as the molecule, how does the “activity change, negative = inhibition” value read?
The value was -14.5%.

With `CCOc1cc(C(=S)N2CCOCC2)ccc1OS(=O)(=O)c1ccc(Br)cc1` as the molecule, how does the “activity change, negative = inhibition” value read?
The value was 13.8%.

Which “activity change, negative = inhibition” value does the source give for `O=C(CN1CCOCC1)N/N=C/c1ccc(-c2ccc(Br)cc2)o1` here?
Its value is 10.5%.

For `Cc1cccc(N(C(=O)c2csnn2)C(C(=O)NCc2ccccc2)c2ccncc2)c1` (stereo not drawn), which “activity change, negative = inhibition” value is on record?
The value was -0.692%.

Which “activity change, negative = inhibition” value does the source give for `C=CCn1c(=O)c(C(=O)NCc2ccc3c(c2)OCO3)c(O)c2ccccc21` here?
Its value is -16.3%.

For `N/C(=N\OC(=O)Cc1ccccc1[N+](=O)[O-])c1ccc(Br)cc1`, which activity change, negative = inhibition is on record?
The activity change, negative = inhibition was 12.7% [at 5.75 µM].

Which Potency does the source give for `COc1ccc(N(CC(=O)NC2CCCCC2)S(=O)(=O)c2c(C)[nH]c(=O)[nH]c2=O)cc1` here?
The Potency was 5.86 µM (active).

With `CC(Oc1ccccc1[N+](=O)[O-])C(=O)N/N=C/c1ccoc1` (stereo not drawn) as the molecule, how does the “activity change, negative = inhibition” value read?
The value was 39.7%.

Which “activity change, negative = inhibition” value does the source give for `Cc1cccc(C)c1NC(=S)N1CCCCCC1` here?
Its value is 20.3%.

With `CCC1Sc2ccc(S(=O)(=O)CCC(=O)NCc3cccs3)cc2NC1=O` (stereo not drawn) as the molecule, how does the “activity change, negative = inhibition” value read?
The value was 6.87%.

With `Cc1ccccc1C(=O)Nc1ccccc1NC(=O)c1ccccc1C` as the molecule, how does the “activity change, negative = inhibition” value read?
Its value is 433%.

For `CC1CC(C)CN(C(=O)C2CC(=O)N(c3ccc(F)cc3)C2)C1` (stereo not drawn), which “activity change, negative = inhibition” value is on record?
Its value is 20.3%.

For `O=C(c1cc(COc2c(F)cccc2F)on1)N1CCSCC1`, which “activity change, negative = inhibition” value is on record?
The value was 289%.

For `NC(=O)C1CCN(C(=O)c2ccc(F)c(S(=O)(=O)N3CCOCC3)c2)CC1`, which “activity change, negative = inhibition” value is on record?
Its value is 6.45%.

For `Cc1nc2ccccc2nc1N/N=C/c1ccc(O)cc1O`, which Potency is on record?
Its Potency is 2.94 µM (active).

For `COc1ccc(NC(=O)CCCNC(=O)Cn2cnc3sc4c(c3c2=O)CCCC4)cc1OC`, which “activity change, negative = inhibition” value is on record?
The value was -7.58%.

With `CCOC(=O)C1CCCN(S(=O)(=O)c2ccc(-n3cnnn3)c(C)c2)C1` (stereo not drawn) as the molecule, how does the “activity change, negative = inhibition” value read?
Its value is 4.73%.

Which “activity change, negative = inhibition” value does the source give for `CCc1nccn1S(=O)(=O)c1cccc([N+](=O)[O-])c1` here?
The value was 1.85%.

With `O=C(NCC1CCCO1)c1cc2c(s1)CCCC2` (stereo not drawn) as the molecule, how does the “activity change, negative = inhibition” value read?
Its value is 282%.

Which Potency does the source give for `CCOc1ccc(NC(=O)CCS(=O)(=O)c2ccc3c(c2)CCCN3C(=O)CC)cc1` here?
Its Potency is 9.28 µM (active).

For `CC(C)CC(=O)Nc1nnc(S(=O)(=O)N(C)c2ccc(Cl)cc2)s1`, which “activity change, negative = inhibition” value is on record?
Its value is 0%.

Which “activity change, negative = inhibition” value does the source give for `CCOc1ccc(S(=O)(=O)Nc2ccc(C(=O)NCCCN3CCCC3=O)cc2)cc1` here?
The value was -11.4%.

Which “activity change, negative = inhibition” value does the source give for `CS(=O)(=O)N1CCN(CC(=O)NC2CCCC2)CC1` here?
The value was 9.01%.

Which “activity change, negative = inhibition” value does the source give for `CC1CCN(C(=O)CCNC(=O)c2ccccc2)CC1` here?
The value was 0%.

For `Cc1nn(Cc2ccc(Cl)cc2)c(Cl)c1/C=N/NC(=O)CNc1ccccc1F`, which Potency is on record?
Its Potency is 9.28 µM (active).

With `CCCc1ccc(OCCNC(=O)c2ccccc2Br)cc1` as the molecule, how does the “activity change, negative = inhibition” value read?
Its value is -8.4%.

With `COc1ccc(F)cc1S(=O)(=O)N1CCCCC1` as the molecule, how does the “activity change, negative = inhibition” value read?
Its value is -25.6%.

For `C=CCN1C(=O)c2ccc(C(=O)N3CCC(C(=O)OCC)CC3)cc2C1=O`, which “activity change, negative = inhibition” value is on record?
Its value is 61.5%.

For `O=C(Nc1n[nH]c(C(F)(F)F)n1)c1cccs1`, which “activity change, negative = inhibition” value is on record?
The value was 41.7%.

Which “activity change, negative = inhibition” value does the source give for `COc1ccc(C(CNC(=O)c2ccc(NS(=O)(=O)c3ccc(F)c(C)c3)cc2)N(C)C)cc1` (stereo not drawn) here?
The value was -24.6%.

Which “activity change, negative = inhibition” value does the source give for `Cc1ccccc1CN1CCC(C(=O)Nc2ccc(Oc3cccnc3)cc2)CC1` here?
Its value is -25.5%.

Which “activity change, negative = inhibition” value does the source give for `Cc1[nH]c2ccccc2c1C(=O)CN1CC(C)CC(C)C1` (stereo not drawn) here?
The value was -0.784%.

For `Cc1cc([N+](=O)[O-])ccc1NC(=O)c1ccc(NC(=O)C(C)C)cc1`, which activity change, negative = inhibition is on record?
The activity change, negative = inhibition was 18% [at 5.75 µM].

For `COc1ccc(N2C(=O)c3ccccc3NC2c2ccc(OC)c(CN3CCOCC3)c2)cc1` (stereo not drawn), which “activity change, negative = inhibition” value is on record?
Its value is 316%.

With `COc1cccc(CN(C)CC(=O)NCc2ccccc2Cl)c1OC` as the molecule, how does the “activity change, negative = inhibition” value read?
Its value is -23.3%.

For `O=C(O)/C=C\C(=O)Nc1ccc(OCc2ccccc2)cc1`, which Potency is on record?
The Potency was 4.15 µM (active).

Which activity change, negative = inhibition does the source give for `C=CCn1c(SCc2c(C)noc2C)nc2sc3c(c2c1=O)CCC(C)C3` (stereo not drawn) here?
The activity change, negative = inhibition was -1.1% [at 5.75 µM].

With `O=C(NCCc1ccccc1)c1ccc2c(c1)N(Cc1ccccc1)CCS2` as the molecule, how does the “activity change, negative = inhibition” value read?
The value was 22.6%.

Which “activity change, negative = inhibition” value does the source give for `CCOc1ccccc1Nc1ccc2nonc2c1[N+](=O)[O-]` here?
Its value is 17.1%.
